# Compound activity (PubChem BioAssay)
# Most compounds without a hit are left out; they make up all but 4.5% or so of the library.
# Rce1 inh: yeast Ras-converting enzyme inhibition | Q03530 | yeast membranes, quenched prenylated peptide cleavage fluorescence | calls only | hit rate 0.27% among 290,000 | AID 2563;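 active = fall in fluorescence gain of 50% or more versus controls, with final raw signal at or below 3038400; inconclusive = same 50% fall but final raw signal above 3038400; inactive = fall in fluorescence gain under 50%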;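 note: plate controls were neutral control wells for no effect and wells lacking membranes for full effect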
# Rtt109 HAT inh: blocks Candida albicans Rtt109/Vps75 acetyltransferase activity; hit rate 0.16% among 330,000; Q5AAJ8; inhibition, % at 34.9 µM; purified Rtt109/Vps75, ThioGlo CoA-SH fluorescence, 4 h; AID 540336;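 active = inhibition of at least 50% in every replicate; inconclusive = best replicate reaches 50% inhibition but some replicates fall short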
# Efflux pump mplx: antifungal efflux pump inhibition, Nile Red retention; inhibition, % at 10 µM; S. cerevisiae Candida pump triplex; hit rate 0.44% among 330,000;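 active = plate passing quality check with inhibition over a set limit, or well fluorescence over plate mean plus 4 SD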;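 note: Nile Red retained in pooled yeast measured as flow cytometry median fluorescence; 0% = buffer negative control and 100% = Enniatin B positive control; higher means more Nile Red kept so more efflux inhibition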
# HDAC3 inh: human HDAC3 inhibition; O15379; recombinant HDAC3, fluorogenic peptide/trypsin coupled, fluorescence; inhibition, % at 8.3 µM; hit rate 0.15% among 320,000; in the data active = inhibition above about 26%, passing the limit was not always enough; inconclusive = no clear call, values can overlap the other calls
# GRK2 inh: human GRK2 inhibition via aptamer displacement. P25098. bead flow cytometry, FAM-aptamer displacement from GRK2. inhibition of aptamer binding, % at 10 µM. hit rate 0.59% among 330,000;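 active = inhibition of aptamer binding above 40%, roughly 3 SD of noise, on plates passing a quality check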;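 note: median bead fluorescence of bound FAM aptamer so fluorescent compounds give negative values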
# ALR H2O2 inh: inhibitors of human sulfhydryl oxidase ALR; purified ALR, DTT oxidation, H2O2 HRP-luminol luminescence; AID 485317; P55789; hit rate 3.8% among 290,000; inhibition, % (no concentration beside the values);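 active = mean replicate inhibition above about 79%, with every replicate also reaching it, limit read from the data; inconclusive = only one of the two criteria met; inactive = mean below limit and not every replicate reaching it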
# Target sequence (P55789 whole entry, looked up): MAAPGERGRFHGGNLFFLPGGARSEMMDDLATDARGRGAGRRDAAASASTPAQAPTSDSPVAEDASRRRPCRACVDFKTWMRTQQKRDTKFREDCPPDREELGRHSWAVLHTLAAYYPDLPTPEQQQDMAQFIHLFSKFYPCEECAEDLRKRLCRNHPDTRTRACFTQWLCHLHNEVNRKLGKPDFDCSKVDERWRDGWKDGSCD
# * hit, by the source's call; i = inactive; u = inconclusive; x = no result shown; + = active, no number.
SMILES,Rce1 inh,Rtt109 HAT inh,Efflux pump mplx,HDAC3 inh,GRK2 inh,ALR H2O2 inh
O=C(C[C@H]1C/C=C\CCCCC(=O)OC[C@H]2CCCN2C1=O)N[C@H](CO)Cc1ccccc1,x,-0.5,-0.2,-9.7,0.0,-2.8
Cc1cc(SCC(=O)N/N=C/c2ccc(O)c(O)c2)c(C)cc1Br,i,7.0,-0.2,-0.6,3.0,98.8*
O=C1c2ccccc2C(=O)N1OS(=O)(=O)c1ccccc1,i,x,-0.2,44.3*,0.0,-0.8
Cc1ccccc1-c1cc(C(=O)NCC2CC2)nn1CC1CC(c2cccc([N+](=O)[O-])c2)=NO1 (centres undefined),x,6.4,0.1,6.1,1.0,-4.3
Cc1ccccc1S(=O)(=O)NNC(=O)C(=O)NNc1ccccn1,i,5.7,0.1,-2.1,0.0,99.5*
Cc1c(CC(=O)O)c(=O)oc2c(C)c3occ(-c4ccc(Br)cc4)c3cc12,i,1.9,0.2,1.2,0.0,6.6
CCO/C(=C/c1sc2ccc(OC)cc2[n+]1CCCS(=O)(=O)[O-])CC,i,0.2,-0.1,2.5,0.0,36.3
Cc1nc(N2CCN(C(=O)c3ccco3)CC2)[nH]c(=O)c1C,i,-14.8,-0.3,-0.5,1.0,x
O=C(C/C=N/OCc1ccc(Cl)cc1Cl)c1ccccc1,i,64.9*,0.0,-2.4,0.0,5.0
CCC(c1nnnn1Cc1ccc2c(c1)OCO2)N1CCN(c2ccccc2)CC1 (centres undefined),i,3.1,-0.2,-2.8,0.0,90.1*
CCOc1ccc(NC(=O)CSc2nc(=O)n(Cc3ccccn3)c3c2CCC3)cc1,i,-5.0,0.0,x,1.0,u
Cc1ccc(SCCc2ccc(C)nc2)cc1,i,1.1,0.1,5.9,2.0,-2.4
Cc1cc(C)nc(NN=CC2=C(N3CCOCC3)/C(=C/c3ccc(Cl)cc3)CC2)n1,x,0.3,x,x,x,x
CC1=Nc2ccccc2/C1=C/c1c(N)n2c(S(=O)(=O)C(C)C)nsc2nc1=O,x,x,-0.1,-0.7,1.0,97.3*
COc1cc(NC(=O)c2ccc3c(SCC(=O)O)c4c(nc3c2)CCCC4)cc(OC)c1OC,i,18.5,0.0,-1.3,0.0,97.2*
CN(C)c1ccc(/C=C/c2ccc3ccccc3[n+]2C)cc1,i,28.6,28.8*,16.7,2.0,98.4*
Cc1csc(NC(=O)CCCSc2nc3ccccc3s2)n1,i,-0.8,-0.1,4.4,0.0,-4.2
COC(=O)/C(=N/Nc1ccccc1C)N1CCCc2ccccc21,i,12.6,0.0,-4.1,3.0,98.3*
N=c1c(S(=O)(=O)c2ccc(Cl)cc2)cc2c(=O)n3ccccc3nc2n1C1CCCC1,i,-23.6,0.0,-10.2,0.0,-15.2
COc1cc(C(=O)NCC(=O)NCC(c2ccco2)N2CCCCC2)cc(OC)c1OC (centres undefined),x,14.1,0.4,0.6,0.0,-0.1
O=C(c1ccc2ccccc2c1)N1CCOCC1,i,-3.3,0.1,1.1,2.0,-6.0
COC(=O)NCC(c1ccco1)N1CCN(c2ccccc2)CC1 (centres undefined),i,-6.7,0.0,0.0,2.0,96.4*
COc1ccc(C(=O)Cc2cc3ccccc3oc2=O)cc1,i,x,-1.6,0.9,0.0,x
COc1cccc(N2CCN(c3c4c(nc5ncnn35)CCC4)CC2)c1,i,4.2,-0.2,2.7,0.0,98.1*
COc1cccc(Nc2c(F)c(F)c(F)c(F)c2C(=O)O)c1,i,-6.5,-0.3,4.2,0.0,99.5*
SMILES,Rce1 inh,Rtt109 HAT inh,Efflux pump mplx,HDAC3 inh,GRK2 inh,ALR H2O2 inh
CN(Cc1ccc(Cl)cc1)C(=O)c1ccccc1SCC(=O)N1CCCC1,x,-0.2,x,x,x,x
Cc1c(CCC(=O)NCC(=O)NCC(=O)O)c(=O)oc2cc3oc4c(c3cc12)CCCC4,i,4.2,0.2,-5.5,0.0,x
Cn1c(NC(=O)COc2ccccc2)cc(=O)n(C)c1=O,i,-3.8,-0.2,4.5,0.0,99.2*
OC[C@H]1O[C@H](OC[C@H]2OC(O)[C@H](O)[C@@H](O)[C@@H]2O)[C@H](O)[C@@H](O)[C@@H]1O (some centres undefined),x,0.4,0.0,-3.7,0.0,-7.6
Nc1nc(N2CCN(c3ccc(Cl)cc3)CC2)n[nH]1,i,2.5,0.0,-4.6,2.0,98.1*
COc1ccc(/C=N\NC(=O)C2COc3ccccc3O2)cc1O (centres undefined),i,8.7,-0.1,x,0.0,98.6*
COc1ccccc1-c1cc(C(=O)O)c2c(=O)n(C)c(=O)n(Cc3ccccc3)c2n1,+,-2.5,-0.1,-10.1,0.0,4.1
